Assay outcomes deposited in PubChem by several laboratories.
KKLEB tox = cytotoxicity in KKLEB CF airway cells, primary screen, cytotoxicity control for CF NF-kB inhibitor project, cell-based, uHTS, fluorescence assay plates. AID 602141, 2011. activity change (cytotoxicity), % at 5 µM. 0.36% of 360,000 active. KKLEB CF airway cells viability, ATPlite luminescence, overnight; active compounds read low; cells stimulated with P. aeruginosa culture filtrate;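 active = corrected activity change at or below -50% at 5 µM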
TRPM1 prom inh = inhibitors of MITF-dependent TRPM1 promoter reporter, primary screen, cell-based, SK-MEL-5, single point, luciferase; SK-MEL-5 TRPM1 promoter luciferase, 24 h; inhibition, % at 12.5 µM; 0.83% of 330,000 active; AID 488899, 2010;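 active = mean inhibition across replicates of 60% or more, whatever share of single replicates reaches that level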
HIF-2a block = HIF-2a reporter inhibitors, primary screen, luminescence, 786-0 RCC cells; 786-0 RCC cells HIF-2a reporter, luciferase luminescence, overnight; inhibition, % at 18.8 µM; 0.72% of 360,000 active;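 active = inhibition of the luminescence signal of 40% or more relative to plate controls, in a single-dose primary screen at 18.75 µM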
ABHD5-PLIN5 inh = ABHD5-PLIN5 interaction inhibitors, primary screen, cell lysate, split luciferase complementation, luminescence | AID 602281, 2012 | Perilipin-5 (Homo sapiens) + 1-acylglycerol-3-phosphate O-acyltransferase ABHD5 (Homo … | 0.78% of 360,000 active | Split G. princeps luciferase complementation, 4 h | inhibition, % at 4 µM;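 active = inhibition above the mean inhibition across every tested compound plus 3 SD, cut at about 22% in these data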
CF NFkB inh = inhibitors of PAF-induced NF-kB signaling, primary screen, cell-based, GFP fluorescence, uHTS; KKLEB NF-kB-GFP reporter, GFP fluorescence overnight; inhibition, % at 5 µM; 0.86% of 360,000 active; AID 588850, 2011;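 active = at least 50% inhibition at 5 µM, scaled per plate between neutral and stimulator controls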;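 note: PAF is a Pseudomonas aeruginosa culture filtrate used as stimulus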
Peg3 prom inh = Peg3 promoter-driven luciferase inhibitors, primary screen, cell-based, HeLa, luciferase luminescence; HeLa PEG-Prom luciferase reporter, overnight; inhibition, % at 20 µM; 1.7% of 360,000 active; AID 588405, 2011;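 active = inhibition of at least 50% at 20 µM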
Hits are given with their value; - = inactive; . = no result shown. In the library only some 3% were active in any assay of this set; here they are far more common.

SMILES	KKLEB tox	TRPM1 prom inh	HIF-2a block	ABHD5-PLIN5 inh	CF NFkB inh	Peg3 prom inh
CCCCn1c(NS(=O)(=O)c2ccc(C)cc2)c(C(=O)OCC)c2nc3ccccc3nc21	-	-	-	-	-	-
CC1=C(N2CC2)C(=O)C(CO)=C(N2CC2)C1=O	-104.5	106.2	88.5	-	97.3	100.5
COc1ccc(Cn2c(N)c(C(=O)NCc3ccco3)c3nc4ccccc4nc32)cc1	-	-	-	22.2	-	-
COc1ccc(-n2nnnc2C(c2ccccc2OC(F)(F)F)N2CCC3(CC2)C(=O)NCN3c2ccccc2)cc1 (stereo not given)	-	.	-	-	-	56.5
Cc1cccc(C(O)(C(=O)O)c2ccccc2)c1 (stereo not given)	-	-	-	-	-	99.8
O=C(CN1CCOCC1)c1cccc2ccccc12	-	-	-	-	-	-
COC(=O)C1=C(c2ccc(OC(F)(F)F)cc2)C[C@@H]2CC[C@H]1N2C(=O)NC1CCCCC1	-	-	-	-	-	-
S=C(NCCc1ccccc1)N1Cc2ccc(Br)cc2-n2nncc2C1	-	.	-	-	-	51.0
COc1ccc(CN2Cc3cnnn3-c3ccccc3C2C)cc1 (stereo not given)	-	-	-	-	-	-
CCOC(=O)Cn1cc([N+](=O)[O-])nc1[N+](=O)[O-]	-	64.8	-	-	-	-
Cc1[nH]c2ccc(OC(F)(F)F)cc2c1CCNCc1ccc(Cl)cc1	-	-	-	-	-	111.2
CCOc1cccc(CNCCc2c(C)[nH]c3ccc(OC(F)(F)F)cc23)c1O	-	97.5	-	-	-	107.0
C[C@]12CC[C@@H](O)CC1=CCC1C2CC[C@@]2(C)C1CC[C@@H]2O (stereo not given in full)	-	.	-	-	-	-
CN(CCc1ccccc1)Cc1c[nH]c2ccccc12	-	-	-	-	-	68.5
Cc1cccc(C)c1-n1nnnc1C(CCc1ccccc1)N1CCC(n2c(=O)[nH]c3ccccc32)CC1 (stereo not given)	-	.	-	-	-	98.1
COc1ccc(C(c2nnnn2-c2ccc(OC)cc2)N2CCC3(CC2)C(=O)NCN3c2ccccc2)cc1 (stereo not given)	-	.	-	-	-	-
O=C(Nc1ccc(C(=O)O)cc1)Oc1ccc(N(CCCl)CCCl)cc1	-	.	-	-	-	-
COc1ccc2[nH]c(C)c(CCNCc3cccnc3)c2c1	-	-	-	-	-	-
Cn1c(O)c(C=NCCN2CCOCC2)c(=O)n(C)c1=S	-	-	-	-	-	-
C=C(C=O)CC1CC(O)[C@]2(C)OC3CC4OC5C[C@]6(C)O[C@]7(C)CCC8OC9C[C@]%10(C)OC%11C(C)=CC(=O)OC%11CC%10OC9C[C@@H](C)C8OC7CC6O[C@]5(C)CC5OC5C4OC3CC2O1 (stereo not given in full)	-69.5	96.2	93.7	22.1	90.6	99.8
COc1cc2c(c(OC)c1OC)-c1ccc(C(=O)O)cc1[C@@H](NC(C)=O)CC2	-	-	-	-	-	-
C/C1=C\[C@@H](C)C/C=C/[C@H]2[C@@H]3O[C@]3(C)[C@@H](C)[C@H]3[C@H](Cc4c[nH]c5ccccc45)NC(=O)[C@]32C(=O)/C=C/C(=O)[C@@H]1O	-52.6	.	76.3	69.6	72.7	97.5
Cc1cc(C)c(S(=O)(=O)N2Cc3ccccc3-n3nncc3C2)c(C)c1	-	.	-	-	-	-
CS(=O)(=O)c1ccc(C2=C(CNC(=O)c3nccs3)[C@H]3CC[C@@H](C2)N3CCOc2ccccc2)cc1	-	.	-	-	-	-
COC(/C(C)=C/C=C/C(C)=C/c1coc(C)n1)C(C)C1CC(O)C2(C)OC2C=CC(C)C2CC(CC(=O)O2)CC2OC2C(=O)O1 (stereo not given)	-	65.0	-	-	-	-
SMILES	KKLEB tox	TRPM1 prom inh	HIF-2a block	ABHD5-PLIN5 inh	CF NFkB inh	Peg3 prom inh
O=C1NC(=O)N(Cc2ccco2)C(=O)/C1=C/c1ccc(-c2cccc([N+](=O)[O-])c2)o1	-	-	65.0	-	-	-
O=C1NC(=O)N(CCc2ccc(F)cc2)C(=O)/C1=C/c1cccs1	-	-	-	-	-	-
ClCCN(CCCl)c1ccc(C=Cc2ccncn2)cc1	-	.	-	-	-	-
CCC1(NS(=O)(=O)c2ccc(N)cc2)C(=O)N(C)C(=O)N(C)C1=O	-	-	-	-	-	-
CCn1c(O)c(C=Nc2ccc(N3CCOCC3)cc2)c(=O)n(CC)c1=S	-	-	-	-	56.9	-
CCOc1cc(/C=C2/C(=O)NC(=O)N(c3ccc(CC)cc3)C2=O)ccc1OC(=O)c1cccs1	-	-	-	22.0	-	-
CCOC(=O)Cn1cc(C(=O)c2ccccc2F)c2ccccc21	-	-	-	-	-	-
O=c1[nH]c2ccccc2n1C1CCN(C(c2ccnc3ccccc23)c2nnnn2-c2ccc3c(c2)OCCO3)CC1 (stereo not given)	-70.1	.	-	-	77.4	61.6
CCn1c(O)c(C=NCCN2CCOCC2)c(=O)n(CC)c1=S	-	-	-	-	53.7	-
C=C(CO)CC1CC(O)[C@]2(C)OC3CC4OC5C[C@]6(C)O[C@]7(C)CCC8OC9C[C@]%10(C)OC%11C(C)=CC(=O)OC%11CC%10OC9C[C@@H](C)C8OC7CC6O[C@]5(C)C/C=C\C4OC3CC2O1 (stereo not given in full)	-	-	-	-	-	-
NC(Cc1ccccc1Cl)c1nn[nH]n1 (stereo not given)	-	.	-	-	-	-
O=c1[nH]c2ccccc2n1C1CCN(C(CCc2ccccc2)c2nnnn2-c2ccc3c(c2)OCCO3)CC1 (stereo not given)	-90.3	.	-	-	60.5	90.3
C[C@]12C[C@H](O)[C@@H](O)C[C@@H]1CC[C@@H]1[C@@H]2CC[C@]2(C)C(=O)CC[C@@H]12	-	.	-	-	-	-
CC(C)(C)n1nnnc1C(c1cccs1)N1CCC2(CC1)C(=O)NCN2c1ccccc1 (stereo not given)	-	.	-	-	-	-
COc1ccc(-n2nnnc2C(c2ccccc2OC(F)(F)F)N2CCC(n3c(=O)[nH]c4ccccc43)CC2)cc1 (stereo not given)	-	.	-	-	-	84.5
CCC(c1nnnn1Cc1ccccc1)N1CCC(n2c(=O)[nH]c3ccccc32)CC1 (stereo not given)	-70.8	.	-	-	98.7	75.3
COc1ccc(-n2nnnc2C(c2ccccc2)N2CCC3(CC2)C(=O)NCN3c2ccccc2)cc1 (stereo not given)	-	.	-	-	-	-
C=CCN1C(=O)/C(=C/c2cccs2)C(=O)NC1=S	-	-	42.7	-	-	51.1
